Compounds with a hit are over-represented: about 6.2% of the library has one in this group of screens.
KB-3-1 cytotox – qHTS assay for MDR1-selective chemotherapeutics: Primary screen using the parental adenocarcinoma cell KB-3-1; KB-3-1 viability, CellTiter-Glo ATP luminescence, 72 h; Potency, µM (highest dose often 46.1 µM), most hits filed as cytotoxic; 400,000 tested, 1.4% active; AID 1347075, 2019; also: % is scaled to controls: 0 for no effect and ±100 for the full control effect; nearly all actives have a fitted effect of over 60% in size
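KB-3-1 cells, DMEM (no phenol red) + 10% FBS; compound by pin transfer, 72 h, 37 °C. Readout: CellTiter-Glo luminescence after 10 min. Data normalized, curve-fitted.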
ATXN2 expr inh – Primary qHTS for Inhibitors of ATXN expression | Potency, µM (doses to about 57 µM), without a hit: at the highest dose activity change, negative = inhibition, hits mostly inhibitors | 360,000 tested, 0.72% active | AID 1745845, 2022 | HEK-293 ATXN2-luciferase reporter, luminescence, 24 h; also: % is scaled to controls: 0 for no effect and ±100 for the full control effect; nearly all actives have a fitted effect of over 55% in size
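qHTS (up to 57 uM final) was run with 24 h compound exposure of reporter cells at 37 °C. Each well was multiplexed: SteadyGlo luminescence measured ATXN2-luciferase expression after a fluorogenic Gly-Phe-AFC viability readout (25 uM final).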
S2 tox – Viability Counterscreen for Primary qHTS for Inhibitors of ATXN expression. S2 cells (HEK-293 line with an ATXN2-luciferase reporter) viability, CellTiter-Fluor protease fluorescence, 24 h. Potency, µM (highest dose often 56.7 µM), usual class: cytotoxic. 400,000 tested, 0.49% active; also: nearly all actives have a fitted effect of over 40% in size
KB-V1 MDR tox – qHTS assay for MDR1-selective chemotherapeutics: Primary screen using the drug-selected MDR subline cells KB-V1 | KB-V1 MDR cells viability, CellTiter-Glo, 72 h | Potency, µM (highest dose often 46.1 µM), most hits filed as cytotoxic | 400,000 tested, 3.4% active | AID 1347076, 2019; also: % is scaled to controls: 0 for no effect and ±100 for the full control effect; nearly all actives have a fitted effect of over 60% in size
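Following 72 h at 37 degrees C with compound, KB-V1 cell viability was read by CellTiter-Glo luminescence, medium being phenol-red-free DMEM plus 10% FBS; concentration-response parameters came from normalized, curve-fitted qHTS data.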
HT1080NT lethal – qHTS for induction of synthetic lethality in tumor cells producing 2HG: qHTS for the HT-1080-NT fibrosarcoma cell line; HT-1080-NT fibrosarcoma viability, CellTiter-Glo ATP luminescence, 48 h; AID 686970, 2013; 360,000 tested, 1.6% active; Potency, µM (series often up to 46.1 µM), for inactives: at the highest dose activity, negative = less viability, most hits filed as cytotoxic;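 also: NT is the 2HG producing partner of a matched IDH1 knockdown line; 0% = DMSO-treated cells and -100% = media-only wells without cells; nearly all actives have a fitted effect of over 55% in size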
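Compounds were tested in concentration-response format on HT-1080-NT cells for 48 hours at 37 degrees C. Cell viability came from CellTiter-Glo luminescence; curves were classified by r2, response magnitude and activity.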
HT1080 IDH1KD tx – qHTS for induction of synthetic lethality in tumor cells producing 2HG: qHTS for the HT-1080-IDH1KD cell line; HT-1080 IDH1 knockdown viability, ATP luminescence, 48 h; 360,000 tested, 2% active; AID 686971, 2013; Potency, µM (highest dose often 46.1 µM), for inactives: at the top dose activity, negative = toxicity, usual class: cytotoxic;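 also: 0% = DMSO wells and -100% = cell-free medium wells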
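CellTiter-Glo luminescence after 48 h compound exposure at 37 degrees C of IDH1-knockdown HT-1080 cells in 5% FBS RPMI. %Activity scaled between DMSO wells and cell-free media wells, with curves fitted and assigned curve classes.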
The depositor's hits bear a star; i = inactive; u = inconclusive; x = no result shown; [ ] = dose if it differs, or a comment. Calls follow the shape of the dose curve; as a rule, active = well fitted curve in the direction sought with a large enough effect; inconclusive = small, poorly fitted or top-dose-only effect, or another doubt; inactive = no such curve, though single readings can be large; an effect the other way counts as inactive or inconclusive. Potency is read from the fitted curve at half-maximal effect.

SMILES	KB-3-1 cytotox	ATXN2 expr inh	S2 tox	KB-V1 MDR tox	HT1080NT lethal	HT1080 IDH1KD tx
CCCOc1ccc(N2C(=O)CC(N3CCC(O)(c4cccc(C(F)(F)F)c4)CC3)C2=O)cc1 (stereo not given)	i	-21%	u	i	0%	-6%
CC(=O)OC1CC(OC2C(O)CC(OC3C(O)CC(OC4CCC5(C)C(CCC6C5CCC5(C)C(C7=CC(=O)OC7)CCC65O)C4)OC3C)OC2C)OC(C)C1OC1OC(CO)C(O)C(O)C1O (stereo not given)	u	0.0075µM*	u	0.41µM*	0.082µM*	0.052µM*
CCOC(=O)c1c(C)n(Cc2ccccc2)c2ccc(OCC(O)CNC(C)(C)C)cc12 (stereo not given)	i	14µM*	x	i	u	16µM*
CCCCn1c(=O)c(C(=O)NCc2ccccc2OC)c(O)c2ccccc21	23µM*	-18%	i	u	23%	4%
C[C@@H](N)[C@@H](O)c1ccccc1	x	7%	i	x	x	x
O=C(c1ccc(C(F)(F)F)cc1)C1CCCN(Cc2ccc(CO)o2)C1 (stereo not given)	i	x	i	18µM*	-3%	2%
CCC(c1nnnn1-c1ccc(OC)cc1)N1CCC(n2c(=O)[nH]c3ccccc32)CC1 (stereo not given)	i	-4%	i	i	1%	2%
CCC(C)C(C)(COC(N)=O)COC(N)=O (stereo not given)	x	2%	i	x	x	x
COc1cc(/C=C(/C)[N+](=O)[O-])ccc1OCc1ccccc1Cl	u	25µM*	32µM*	u	8.2µM*	5.8µM*
Cc1cc(OCC(=O)N2CCN(CCc3ccccn3)CC2)cc(C)c1Cl	i	-16%	u	i	x	x
CCCCCn1c(=O)c(C(=O)Nc2ncccc2C)c(O)c2ccccc21	i	-6%	i	5.2µM*	18µM*	21µM*
CNC(C)Cc1ccc2c(c1)OCO2 (stereo not given)	x	-4%[116 µM]	i	x	x	x
COC(COC(N)=O)C1=C(N2CC2)C(=O)C(C)=C(N2CC2)C1=O (stereo not given)	4.1µM*	3.5µM*	u	u	6.5µM*	3.3µM*
CC(=O)OC1CC[C@]2(C#N)[C@H]3CC[C@]4(C)[C@H](C5C=CC(=O)O5)CCC4(O)C3CCC2(O)C1 (stereo not given in full)	u	x	u	u	26µM*	15µM*
O=c1[nH]c2ccccc2n1C1CCN(C(CCc2ccccc2)c2nnnn2-c2ccc3c(c2)OCCO3)CC1 (stereo not given)	u	7.9µM*	x	23µM*	13µM*	15µM*
CC(=O)O[C@H]1CC[C@]2(C)C3CC[C@@]4(C)C(C[C@@H](O)[C@@H]4O)C3[C@@H](OC(C)=O)C[C@H]2C1 (stereo not given in full)	i	x	u	i	-6%	0%
COc1cccc(C(C(=O)NCc2ccco2)N(Cc2ccco2)C(=O)Cn2nnc3ccccc32)c1 (stereo not given)	i	3%	u	i	-2%	5%
C=CCN1C(=O)C2(C(C(=O)OC)=C(N)Oc3c2c(=O)oc2ccccc32)c2ccccc21 (stereo not given)	u	x	x	i	x	x
O=C1NCCN(Cc2cccc(Oc3ccccc3)c2)C1CC(=O)N1CCCCC1 (stereo not given)	x	2%	u	x	-2%	0%
COc1ccc(C[C@H]2c3cc(OC)c(OC)cc3CCN2C)cc1OC	x	x	i	x	x	x
CCCCCCC(=O)CCCCCC/C=C/C[C@@H](O)[C@H](O)[C@@](N)(CO)C(=O)O	x	-3%[25.6 µM]	i	x	x	x
c1ccc(N2CCNCC2)cc1	x	0%	i	x	x	x
O=C(c1ccc(C(F)(F)F)cc1)C1CCCN(Cc2ccncc2)C1 (stereo not given)	u	-34%	x	7.3µM*	-25%	-25%
Cc1ccc(Cn2cc(C=O)c(-c3ccc(C)cc3)n2)cc1	i	59%	i	16µM*	7%	1%
O=S(=O)(O)C(F)(F)C(F)(F)C(F)(F)C(F)(F)C(F)(F)C(F)(F)C(F)(F)C(F)(F)F	x	15%[116 µM]	u	x	x	x
SMILES	KB-3-1 cytotox	ATXN2 expr inh	S2 tox	KB-V1 MDR tox	HT1080NT lethal	HT1080 IDH1KD tx
CC1Cc2ccccc2CN1 (stereo not given)	i	x	x	i	x	x
O=C(NCc1cccnc1)C(Cl)(Cl)Cl	i	4%	i	i	12%	10%
O=C(NC1CC1)c1cn(Cc2ccccc2)nc1-c1ccccc1	i	9%	i	i	5%	0%
COc1ccc(C(=O)NCCn2cc(SC(C)c3ccccc3)c3ccccc32)cc1OC (stereo not given)	i	u	u	i	x	x
COc1ccc(-n2nnnc2C(CCc2ccccc2)N2CCC(n3c(=O)[nH]c4ccccc43)CC2)cc1 (stereo not given)	u	u	10µM*	u	16µM*	13µM*
CCOC(=O)c1c(C)n(Cc2ccccc2)c2ccc(O)cc12	i	4%	i	10µM*	-14%	-20%
CC(C)C(=O)Nc1ccc(C(=O)NCc2cccnc2)cc1	i	-5%	i	i	u	23µM*
CCCCn1c(=O)c(C(=O)Nc2cnccn2)c(O)c2ccccc21	7.3µM*	-6%	i	u	-19%	-28%
Cc1ccc(CN2CCCC(C(=O)c3cccc(C(F)(F)F)c3)C2)o1 (stereo not given)	i	-19%	x	u	-16%	-12%
CCO/N=C(\CC)C1=C(O)CC(c2c(C)cc(C)cc2C)CC1=O (stereo not given)	x	36%[116 µM]	u	x	x	x
CCCS(=O)(=O)NC(=O)C1(C)CCCN(C(=O)c2ccccc2OC)C1 (stereo not given)	i	9%	i	i	u	23%
CC(C)CCn1c(=O)c(C(=O)Nc2ccccc2S(N)(=O)=O)c(O)c2ccccc21	3.7µM*	-37%	i	2.9µM*	-22%	u
CCCCOc1nc2ccccc2c(=O)n1-c1ccccc1	i	-8%	u	16µM*	13%	9%
COc1nc2ccccc2c(=O)n1-c1ccc(C)cc1	i	7%	i	u	-1%	0%

Source: PubChem (National Center for Advancing Translational Sciences (NCATS))
